Source: PubChem (National Center for Advancing Translational Sciences (NCATS))
Compounds with a hit are over-represented: about 19% of the library has one in this group of screens.
HepG2 viability: qHTS for Inhibitors of TGF-b: Cytotox Counterscreen. HepG2 CAGA-GFP viability, ATP luminescence, 18 h. Potency, µM (doses to about 46.1 µM), most hits filed as cytotoxic. 410,000 compounds, 0.76% hits
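HepG2 CAGA-GFP cells (1000/well, DMEM with 1% FBS) received compound, then TGF-beta at 500 pg/mL final, and were incubated 18 hours at 37 degrees C. Viability was read by CellTiter-Glo luminescence. Media-only wells were set as complete cell-killing and DMSO as no toxicity.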
ASM inhibitor: Inhibitors of Secretory Acid Sphingomyelinase (S-ASM): qHTS; Sphingomyelin phosphodiesterase (Homo sapiens), P17405; placental ASM, HMU-PC fluorogenic substrate, 60 min; Potency, µM (highest dose often 57.5 µM), usual class: inhibitors; 340,000 compounds, 0.006% hits; AID 504937, 2011
Target sequence (P17405 47-631 limits assumed): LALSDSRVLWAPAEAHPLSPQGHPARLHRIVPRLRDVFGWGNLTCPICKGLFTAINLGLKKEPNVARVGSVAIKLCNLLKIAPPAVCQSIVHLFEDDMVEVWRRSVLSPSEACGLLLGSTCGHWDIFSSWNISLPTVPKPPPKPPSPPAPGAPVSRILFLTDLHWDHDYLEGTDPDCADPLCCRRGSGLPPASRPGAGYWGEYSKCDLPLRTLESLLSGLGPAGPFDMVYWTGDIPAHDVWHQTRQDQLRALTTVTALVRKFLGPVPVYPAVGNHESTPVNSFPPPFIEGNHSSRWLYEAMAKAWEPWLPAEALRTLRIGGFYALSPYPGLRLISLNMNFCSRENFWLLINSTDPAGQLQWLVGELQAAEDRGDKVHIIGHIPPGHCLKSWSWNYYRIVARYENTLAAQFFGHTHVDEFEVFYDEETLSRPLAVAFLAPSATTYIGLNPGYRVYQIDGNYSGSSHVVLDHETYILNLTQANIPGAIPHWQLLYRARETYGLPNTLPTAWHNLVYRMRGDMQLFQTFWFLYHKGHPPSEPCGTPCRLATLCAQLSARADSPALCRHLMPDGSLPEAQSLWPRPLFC
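Fluorescence read-out (Ex 386 nm, Em 447 nm) after stopping the reaction at pH 10. Enzyme: ASM from human placenta; substrate HMU-PC0, 9 uM final; 60 min, 37 °C. Compound preincubation 10 min, ambient temperature.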
DT40 TDP1 CPT: qHTS for Inhibitors of human tyrosyl-DNA phosphodiesterase 1 (TDP1): qHTS in cells in presence of CPT; chicken DT40 Tdp1-/-;hTDP1 cells + 20 nM CPT, ATP luminescence, 48 h; 420,000 compounds, 12% hits; Potency, µM (highest dose often 46.2 µM), actives largely listed as inhibitors; further: nearly all actives have a fitted effect of over 55% in size
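Cell growth measured by CellTiter-Glo luminescence after a minimum 48 h, 37 C compound exposure with 20 nM CPT in Tdp1-knockout DT40 cells stably expressing hTDP1, seeded 400/well; qHTS titration format.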
DT40 TDP1 no CPT: qHTS for Inhibitors of human tyrosyl-DNA phosphodiesterase 1 (TDP1): qHTS in cells in absence of CPT; DT40 Tdp1-/- hTDP1 cells, no CPT, ATP luminescence, 48 h; Potency, µM (highest dose often 46.2 µM), actives largely listed as inhibitors; 420,000 compounds, 15% hits; further: nearly all actives have a fitted effect of over 55% in size
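Camptothecin absent (DMSO only). Human TDP1-complemented DT40 knockout cells, 400 cells/well, 37 °C for minimum 48 hr; ATP measured via CellTiter-Glo, 30 min dark incubation, luminescence.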
TGFb SMAD3 inh: qHTS for Inhibitors of TGF-b; AID 588855, 2011; 410,000 compounds, 1.2% hits; HepG2 CAGA-GFP TGF-b/SMAD3 reporter, GFP fluorescence, 18 h; TGF-beta stimulated, 500 pg/mL final; Potency, µM (top dose mostly 46.1 µM), hits mostly inhibitors; further: nearly all actives have a fitted effect of over 65% in size
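Inhibition was scored as loss of TGF-beta-induced (500 pg/mL final, 18 hours, 37 degrees C) GFP in HEPG2 cells carrying a CAGA-GFP reporter, in DMEM with 1% FBS. Well GFP was summed per cell; Activity was normalised to unstimulated and stimulated DMSO wells, then concentration-response fitting.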
IL-1B inflam inh: qHTS for Inhibitors of Inflammasome Signaling: IL-1-beta AlphaLISA Primary Screen; THP-1 LPS/ATP IL-1B secretion, AlphaLISA, 16 h; hits give low values; activity change, % at 57.5 µM; 360,000 compounds, 4.7% hits; AID 743279, 2014; in the data active means activity change below about -50%; inconclusive means mostly about -30% to -49%
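Secreted IL-1B measured by AlphaLISA bead assay after 16 h compound exposure of THP-1 cells; compounds (final up to 57.5 uM) added 1 h before LPS (250 ng/mL) and ATP (1.25 mM) stimulation; lower signal means less secretion.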
A number is an active result; - = inactive; ? = inconclusive; . = no result shown; ! = not active in a repeat; [ ] = remark or other dose. Unless noted, the call rests on the fitted dose curve; in most records, active means well fitted curve in the direction sought with a large enough effect; inconclusive means small, poorly fitted or top-dose-only effect, or another doubt; inactive means no such curve, though single readings can be large; an effect the other way counts as inactive or inconclusive.

SMILES	HepG2 viability	ASM inhibitor	DT40 TDP1 CPT	DT40 TDP1 no CPT	TGFb SMAD3 inh	IL-1B inflam inh
Cc1ccc(C)c(S(=O)(=O)c2nnn3c2nc(N2CCCC2)c2sccc23)c1	-	.	16µM	?	-	.
NC(Cc1cc(O)c(O)cc1O)C(=O)O (stereo unspecified)	-	.	5µM	6.3µM	-	.
Cc1ccc(Cn2cccc(C(=O)Nc3nc4ccc(C)cc4s3)c2=O)cc1	-	.	-	-	-	.
CCc1ccc(NC(=O)c2ccc(F)c(S(=O)(=O)N3CCC4(CC3)OCCO4)c2)cc1	-	.	?	21µM	?	.
CCCN(c1ccc(C(C)C)cc1)S(=O)(=O)c1ccc2c(c1)oc(=O)n2CC(=O)OCC	-	.	?	?	?	.
CCOC(=O)C1=C(c2ccccc2)OC(N)=C(C#N)C1C(C)C (stereo unspecified)	-	-	?	?	-	-
O=C(O)Cc1cccnc1C(=O)O	.	.	-	-	.	.
O=C(Nc1c(Cl)cccc1Cl)Oc1cccc2cccnc12	-	.	4.1µM	4.6µM	?	-
COC1C(C)OC(OC2CC(C)(O)Cc3cc4c(c(O)c32)C(=O)c2c(O)cc3c(c2C4=O)OC2OC3(C)C(O)C(N(C)C)C2O)C(OC)C1(C)OC (stereo unspecified)	-	-	0.082µM	0.116µM	2µM	-99.2
Cc1cccc(OCC(=O)Nc2cc(-c3ccccc3F)nn2-c2ccccc2)c1	-	.	?	?	-	.
CCCCCCn1c(N)c(C(=O)NCCN2CCOCC2)c2nc3ccccc3nc21	-	-	21µM	?	16µM	-73
O=S1(=O)N(Cc2ccccc2Cl)CCCN1Cc1ccccc1Cl	-	.	16µM	?	-	.
CC(NCc1ccccc1Cl)C(O)c1ccccc1 (stereo unspecified)	-	-	-	-	-	-
CCNC(=O)C1CCCN(Cc2ccc3ccccc3c2Br)CC1 (stereo unspecified)	-	.	?	?	-	-
COc1ccc2c(c1OC)C(=O)O[C@H]2[C@@H]1c2cc3c(cc2CCN1C)OCO3	-	-	-	-	-	-
CCCCNC(=O)c1c(N)n(Cc2ccc3c(c2)OCO3)c2nc3ccccc3nc12	-	-	29µM	?	-	-
Cc1ccc2oc(=O)n(CCNC(=O)Nc3ccc(C)c(F)c3)c2c1	-	.	?	23µM	-	.
COc1ccc(S(=O)(=O)N2Cc3ccccc3-n3nncc3C2)cc1	-	.	16.4µM	14.6µM	-	-
O[C@@H]1CCCN2C[C@@H](O)[C@@H](O)C12 (stereo partly specified)	.	.	-	-	.	.
O=C(Nc1ccc(Cl)cc1)Nc1ccc(Cl)c(C(F)(F)F)c1	.	.	4.7µM	3.3µM	.	.
O=C1CN=C(c2ccccc2Cl)c2cc(Cl)ccc2N1Cc1cccc(Cl)c1	-	.	20.6µM	?	-	.
O=C(OCC(=O)c1ccc([N+](=O)[O-])cc1)/C(=C\c1ccc(Cl)cc1)NC(=O)c1ccccc1	-	-	?	?	-	?
C[C@]12CC[C@@H](O)C[C@H]1CC[C@@H]1[C@@H]2CC[C@]2(C)C(=O)CC[C@@H]12	-	-	?	?	?	-
O=C(NCCOCCn1c(=O)oc2ccccc21)Nc1ccc(F)cc1F	-	.	10µM	12µM	?	.
CCC(=NCCc1c[nH]c2ccccc12)c1c(O)n(-c2ccc(C)cc2)c(=O)[nH]c1=O	-	-	?	?	-	-
SMILES	HepG2 viability	ASM inhibitor	DT40 TDP1 CPT	DT40 TDP1 no CPT	TGFb SMAD3 inh	IL-1B inflam inh
CCCCC1(CN2CCCC2=O)C(=O)NC(=O)NC1=O	-	-	-	-	-	-
COc1ccc2c(c1OC)C(=O)O[C@@H]2[C@H]1c2cc3c(cc2CCN1C)OCO3	-	-	-	-	-	-
CN(C(=O)Cc1ccc(Cl)c(Cl)c1)[C@H](CN1CCCC1)c1ccccc1	.	.	15µM	12µM	.	.
O=C(Nc1ccc(C(=O)O)cc1)Oc1ccc(N(CCCl)CCCl)cc1	-	.	0.41µM	0.73µM	-	-
CCOC(=O)c1ccc(N2C(=O)c3n[nH]c(-c4cccs4)c3C2c2ccc(Cl)cc2Cl)cc1 (stereo unspecified)	-	.	?	18µM	4.5µM	.
C=CCOC(Cn1ccnc1)c1ccc(Cl)cc1Cl (stereo unspecified)	-	-	29.9µM	9.44µM	-	-
Cc1cc(C(=O)Cn2nnc(-c3ccc(Cl)cc3)n2)c(C)n1-c1ccccc1	-	-	-	?	?	?
CC(C)NC(=O)N1CCC2(CCNCC2)CC1	.	.	-	-	.	.
COc1ccccc1N1CCN(C(=O)c2cc3c(-c4ccccc4F)nn(C)c3s2)CC1	-	.	?	6.51µM	?	.
COc1ccccc1OCCCn1cc(C(=O)C2CC2)c2ccccc21	-	-	?	?	-	-
COP(=O)(/C=C/c1ccccc1)C(O)c1ccc(F)cc1 (stereo unspecified)	-	-	-	-	-	-
CC(C)OP(=O)(OC(C)C)C(NC(=O)c1ccccc1Br)C(N)=O (stereo unspecified)	-	-	-	-	-	-
COc1ccc(C/C(=N\OC(C)=O)c2ccc(OC)cc2)cc1	-	-	-	?	-	-
CCCC1(CCC)C(=O)NC(=Nc2ccccc2)NC1=O	-	-	-	-	-	-
O=C(COc1ccccc1[N+](=O)[O-])N1CCN(CCc2ccccn2)CC1	-	.	-	-	-	.
COc1cccc2c1N=C1CCCC3CN(C(C)=O)CCC123 (stereo unspecified)	-	-	-	-	-	-
O=c1[nH]c(=S)n(-c2ccccc2F)c(O)c1C=NCCN1CCNCC1	-	-	-	-	-	-
C[C@@H](N)Cn1ccc2cc(F)c(Cl)cc21	.	.	-	?	.	.
NC(=O)c1ccc(OCCC(O)N2CC=C(c3ccc(F)cc3)CC2)cc1 (stereo unspecified)	-	-	-	?	-	-
CCCn1c(C)c(C(=O)c2cccc3ccccc23)c2ccccc21	-	-	27µM!	13µM	-	-
